Experimental data: PubChem BioAssay AID2235 (The Scripps Research Institute Molecular Screening Center, 2010)
Among all 320,000 compounds or so, about 2,800 (0.88%) were called active.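 The calls were made as follows: active = inhibition above the mean inhibition of all tested compounds plus 3 SD, computed separately for each screening campaign (cut at about 15% in these data); inactive = the rest.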 The sample as a whole holds a higher share of actives than the screen did.

biological target: Serine/threonine-protein phosphatase PP1-alpha catalytic subunit (Homo sapiens) (UniProt P62136); test: inhibition of human PP1 catalytic subunit – biochemical, fluorescence, OMFP substrate, single point, counter-screen for PP5 inhibitor project, primary screen (AID 2235); details: purified PP1alpha, at 6.7 µM, active compounds read high
Sequence (P62136 whole entry, looked up): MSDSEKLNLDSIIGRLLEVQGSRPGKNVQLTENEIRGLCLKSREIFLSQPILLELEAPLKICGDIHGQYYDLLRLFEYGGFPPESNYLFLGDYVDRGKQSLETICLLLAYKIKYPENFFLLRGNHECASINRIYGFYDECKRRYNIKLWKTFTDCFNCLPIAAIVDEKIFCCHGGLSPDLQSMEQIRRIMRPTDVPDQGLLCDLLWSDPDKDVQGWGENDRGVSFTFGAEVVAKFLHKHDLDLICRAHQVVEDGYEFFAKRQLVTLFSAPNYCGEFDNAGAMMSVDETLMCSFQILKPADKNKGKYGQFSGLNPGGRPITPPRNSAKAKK

Compound | inhibition
Nc1ncnc(Nc2cccc(Cl)c2Cl)n1 | -0.33% (inactive)
COCC(=O)Nc1c(I)c(C(=O)NCC(O)CO)c(I)c(C(=O)N(C)CC(O)CO)c1I (stereo unspecified) | -5.4% (inactive)
COc1ccc(CCN2C(=O)c3[nH]nc(-c4ccccc4O)c3C2c2ccc(C)cc2)cc1OC (stereo unspecified) | 6.53% (inactive)
COc1ccc(NC(=O)C2C3CCC(O3)C2C(=O)O)cc1OC (stereo unspecified) | 71.5% (active)
Cc1cc(Nc2ccccc2)n(C(=O)c2ccc(N)cc2)n1 | 22.3% (active)
CCC(C)(C)NC(=O)C(c1ccc(O)cc1)N(C(=O)Cn1nnc2ccccc21)c1ccc(NC(C)=O)cc1 (stereo unspecified) | 4.46% (inactive)
O=C(O)c1ccccc1OCc1ccccc1Cl | -3.14% (inactive)
Cc1cc(C)nc(N/N=C/c2c(CO)cnc(C)c2O)n1 | 1.96% (inactive)
CCc1ccc(CNC(=O)C2CCN(c3nnc(C)c4c(C)n(-c5ccc(C)cc5)nc34)CC2)cc1 | 16.5% (active)
COc1ccc2nc(/N=C(\N)NC(=O)Nc3ccccc3)nc(C)c2c1 | 7.87% (inactive)
O=C(c1cc(C(=O)N2CCN(c3ccc(F)cc3)CC2)cc([N+](=O)[O-])c1)N1CCN(c2ccc(F)cc2)CC1 | 1.38% (inactive)
COc1ccc(Cn2nnc3c(=O)[nH]c(C4CCN(C(=O)c5ccccc5Cl)CC4)nc32)cc1 | 1.01% (inactive)
Cc1nc2cc(NC(=O)NCc3ccccc3)ccc2o1 | -6.2% (inactive)
Cc1ccc([C@@H]2CC=C(C(=O)O)[C@H](c3cccc(Cl)c3)N2S(=O)(=O)c2ccc(C)cc2)cc1 | 5.69% (inactive)
COc1ccc(NC(=O)CNC(=O)Cc2ccccc2)cc1OC | -3.57% (inactive)
CCOC(=O)c1c(Cc2ccc(Cl)cc2)c[nH]c1C | 0.15% (inactive)
NS(=O)(=O)c1ccc(CCNC(=O)COC(=O)COc2cccc(C(F)(F)F)c2)cc1 | -0.82% (inactive)
Cc1cnc(C(=O)N2CCCC(C(=O)c3ccc(C(F)(F)F)cc3)C2)cn1 (stereo unspecified) | -4.22% (inactive)
CC(C)=CC(=O)Nc1nnc(-c2ccc(F)cc2)s1 | -5.78% (inactive)
CC(C)Cn1c(N)c(C(=O)COC(=O)CN2C(=O)C3CC=CCC3C2=O)c(=O)n(C)c1=O (stereo unspecified) | -0.85% (inactive)
Cc1cc(C)n(C(=O)c2ccc(S(=O)(=O)N3CCCC3)cc2)n1 | 2.03% (inactive)
COc1ccc(NC(=O)CSc2nnc(-c3ccccc3F)n2C2CC2)cc1S(N)(=O)=O | -2.33% (inactive)
Cc1cc(Nc2cccc(F)c2)n2ncnc2n1 | -2.78% (inactive)

Compound | inhibition
C#CCOCCOCCOCCNc1nc(N2CCN(C(=O)CCCCCCCCCCNC(=O)[C@H]([C@@H](C)CC)n3cc(CCCCN=C(N)N)nn3)CC2)nc(N2CCN(C(=O)CCCCCCCCCCNC(=O)[C@H](CO)n3cc(CCCSC)nn3)CC2)n1 | 53.8% (active)
Fc1cccc(Cl)c1COc1ccc(-c2nnco2)cc1 | 0.3% (inactive)
C#CCOCCOCCOCCNc1nc(N2CCN(C(=O)Cn3cc(CCCCN)nn3)CC2)nc(N2CCN(C(=O)[C@H](CCCCN)n3cc(CCC(=O)O)nn3)CC2)n1 | -0.58% (inactive)
COC(=O)Nc1ccc(S(=O)(=O)Nc2cc(OC)nc(OC)n2)cc1 | 0.14% (inactive)
CCN(CC(=O)Nc1ccc(NC(C)=O)cc1)C(=O)CSC(=S)N1CCCC1 | -1.09% (inactive)
COc1ccccc1NS(=O)(=O)N(C)C | 6.89% (inactive)
CCOc1ccc(C(=O)NC(C(=O)NCc2ccccn2)C(C)C)cc1 (stereo unspecified) | 1.59% (inactive)
C/C(=N\NC(=O)CC(C)C)c1c(C(F)(F)F)[nH]n(-c2nc3ccccc3s2)c1=O | 4.43% (inactive)
NS(=O)(=O)c1ccc(NC(=S)Nc2ccc(Br)c(Cl)c2)cc1 | 0.34% (inactive)
CCCNC(=O)c1ccc(N2CCC3(CC2)CC(c2cccc(Br)c2)=NO3)c(NC(=O)c2ccco2)c1 | 15.6% (active)
COC(=O)C1=NNC2(c3ccc(C)cc3)C(=O)N(c3cccc(C)c3C)C(=O)C12 (stereo unspecified) | 2.4% (inactive)
COC(C[C@@H](O)C[C@@H](O)[C@H](C)OCc1ccccc1)OC | 0.46% (inactive)
Cc1c(NC(=O)CN2C(=O)C(=O)N(Cc3ccccc3)C2=O)c(=O)n(-c2ccccc2)n1C | -2.42% (inactive)
Cc1ccc(NC(=O)Nc2cccc(C(F)(F)F)c2)nc1 | 2.27% (inactive)
COc1ccc(-n2nc3c(N4CCC(C(=O)NCc5ccccc5)CC4)nnc(C)c3c2C)cc1 | 4.6% (inactive)
CCOC(=O)Cc1cc(=O)[nH]c(=O)[nH]1 | -3.59% (inactive)
Cc1noc(C)c1S(=O)(=O)NCCc1ccc(S(N)(=O)=O)cc1 | -1.43% (inactive)
Cc1nc2c(C(=O)NCc3ccc4c(c3)OCO4)c[nH]n2c(=O)c1Cc1ccccc1F | 42.6% (active)
O=C(CSc1nc2ccccc2[nH]1)N/N=C/C=C\c1ccccc1[N+](=O)[O-] | -2.41% (inactive)
COc1ccc(-c2nnc(SCC(=O)Nc3cccnc3Cl)n2C)cc1 | -4.29% (inactive)
Cc1ccc2c(CN3CCN(S(=O)(=O)c4ccccc4C(F)(F)F)CC3)cc(=O)oc2c1 | 16.8% (active)
Cc1cccc2cc(CN(Cc3cccs3)C(=S)NCc3ccco3)c(=O)[nH]c12 | 16.9% (active)
Cc1ccnc(N2CCN(C(=O)CSc3nc4ccccc4nc3N3CCCCC3)CC2)c1 | 2.11% (inactive)
